In PubChem BioAssay AID585 (National Center for Advancing Translational Sciences (NCATS), 2007):
Among all 71,000 compounds or so, about 1,300 (1.8%) were called active. This excerpt belongs to a sample that is enriched for actives. Values without a mark were called inactive. The call rests on the fitted dose curve.

Each compound was assayed against Beta-lactamase (Escherichia coli (strain K12)) (UniProt P00811) (assay: Promiscuous and Specific Inhibitors of AmpC Beta-Lactamase (assay without detergent)). Conditions: AmpC nitrocefin hydrolysis, absorbance 480 nm, no detergent; series mostly up to 28.7 µM; activity change, negative = inhibition: at the top concentration.
Description: NIH Molecular Libraries Screening Centers Network [MLSCN]
NIH Chemical Genomics Center [NCGC]
PI Name: Shoichet, Brian K.
This aggregation profiling approach exploits the sensitivity of aggregate formation to detergent. Inhibition of b-lactamase is measured in the presence and absence of 0.01% Triton X-100. See Pubchem assay "Promiscuous and Specific Inhibitors of AmpC Beta-Lactamase (assay with detergent)" for related screen. Compounds that inhibit only in the absence of detergent are considered likely promiscuous aggregators.
A screen of 1,030 compounds was performed in Brian Shoichet's lab in 96-well format. AmpC activity was measured by following the absorbance at 480 nm. Nitrocefin is a chromogenic substrate: while nitrocefin is yellow (lmax 390 nm), the product of its hydrolysis is red (lmax 486 nm, 17,000 M-1). AmpC beta lactamase was provided by Brian Shoichet and Brian Feng, UCSF.
NCGC Assay Protocol Summary:
20 mM phosphate buffer, pH 7.0
Triton X-100: No Detergent screen: 0.0001%, Detergent screen: 0.01%.
Buffer in columns 3 and 4 as negative control (no enzyme).
5.3 nM AmpC in columns 1, 2, 5-48. Titration of UCSF compound 9 control (from 10 mM, then 1:2) pin-transferred to column 2. Column 1 is neutral (100% activity).
Six uL of reagents were dispensed to 1536-well Greiner black clear bottom plates. Compounds and controls (23 nL) were transferred via Kalypsys PinTool. The plates were incubated for 15 min at room temperature, and then 2 uL of 800 uM solution of nitrocefin was added to start the reaction. The plates were immediately transferred to and read every 20 seconds for 4 min on ViewLux (Perkin-Elmer) High-throughput CCD imager using 480 nm absorbance protocol. During dispense, reagent bottles were kept submerged into 4 deg C water bath.
Keywords: NIH Roadmap, MLSCN, MLI, MLSMR, qHTS, NCGC, AmpC Beta-Lactamase, Aggregation.
Potency means the concentration at half of the fitted maximal effect.
Wherever activity change, negative = inhibition is given: % of control where 0% means no effect.

Chain of Beta-lactamase (Escherichia coli (strain K12)) (P00811 whole entry, looked up): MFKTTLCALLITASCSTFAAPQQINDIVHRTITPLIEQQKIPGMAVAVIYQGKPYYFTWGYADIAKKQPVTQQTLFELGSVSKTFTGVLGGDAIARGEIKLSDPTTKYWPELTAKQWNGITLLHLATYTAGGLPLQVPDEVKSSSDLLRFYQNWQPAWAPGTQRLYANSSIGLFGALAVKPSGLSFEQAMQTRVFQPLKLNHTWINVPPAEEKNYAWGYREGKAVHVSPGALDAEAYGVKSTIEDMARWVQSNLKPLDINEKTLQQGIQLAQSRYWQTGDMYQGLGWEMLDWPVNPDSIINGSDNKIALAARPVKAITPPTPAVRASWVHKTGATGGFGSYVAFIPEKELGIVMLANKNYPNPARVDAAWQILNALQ

Row | Structure (SMILES) | activity change, negative = inhibition | Potency
1 | COC(=O)[C@H](C)NC(=O)Nc1ccc(OC(F)(F)F)cc1 | 7.1% | 
2 | Cc1noc(C)c1S(=O)(=O)N1CCCC(C(=O)Nc2nccs2)C1 (stereo unspecified) |  | 3.98 µM [single pt active] (active)
3 | Cc1ccc(-c2nc(CS(=O)CC(=O)NC3CCCC3)c(C)o2)cc1 (stereo unspecified) |  | 3.98 µM [single pt active] (active)
4 | O=C(Oc1cccnc1)c1cc2ccccc2oc1=O |  | 12.6 µM (active)
5 | O=C1N=C(N2CCOCC2)CS1 | -5.9% | 
6 | O=C(NC1CCCCC1)n1c(=O)oc2cc(S(=O)(=O)N3CCCCC3)ccc21 | -14.2% | 
7 | CCn1c(=N)c(S(=O)(=O)c2ccc(F)cc2)cc2c(=O)n3ccccc3nc21 | 35.4% | 
8 | CCOc1ccccc1C(=O)NCCCn1ccnc1 | -7.7% | 
9 | O=C(C1=C(O)C(=O)N(c2ncccn2)C1c1cccs1)c1ccco1 (stereo unspecified) | -10.9% | 
10 | CCOC(=O)N1CCC(Nc2c(NCCCN3CCN(c4ccc(OC)cc4)CC3)c(=O)c2=O)CC1 | 45.6% | 
11 | Cc1oc2nc(SCC(=O)NCc3cccnc3)nc(N)c2c1C | -1.9% | 
12 | COc1ccc(C(=O)N(Cc2ccc(N(C)C)cc2)C2CCS(=O)(=O)C2)cc1 (stereo unspecified) | 37.7% | 
13 | CC1(C)SC2c3ccccc3C(=O)N2[C@@H]1C(=O)NCc1ccco1 (stereo partly specified) | 7.2% | 
14 | c1ccc(Nc2nc(-c3ccncc3)cs2)nc1 | 27.9% | 
15 | Cc1ccnc(SCCn2c(N(C)Cc3ccccc3)nc3c2c(=O)n(C)c(=O)n3C)n1 | -2.9% | 
16 | COc1cccc(NC(=O)CN(C)S(=O)(=O)c2ccc(C)cc2)c1 |  | inactive
17 | Cn1cccc1C(=O)NC(=O)COC(=O)Cc1coc2ccc3ccccc3c12 |  | 12.6 µM (active)
18 | COC(=O)C1=C(C)Nc2ncnn2C1c1ccco1 (stereo unspecified) | -4.6% | 
19 | CCOc1ccccc1NC(=O)C1CCN(S(=O)(=O)c2c(C)nn(C)c2C)CC1 | 74.2% | 
20 | CC1=CC(=O)C2=C(C)C[C@H](O)[C@@H]3[C@@H](OC(=O)[C@H]3C)[C@H]12 | 1.9% | 
21 | Cn1nc(-c2ccc(Cl)cc2)c2cc(C(=O)NCc3ccco3)sc21 |  | 3.16 µM (active)
22 | O=C(CN1C(=O)COc2ccccc21)Nc1ccc(F)cc1 |  | 3.98 µM [single pt active] (active)
23 | O=C(c1ccco1)N1CCN(C(=O)C2CC(c3ccc(Cl)c(Cl)c3)=NO2)CC1 (stereo unspecified) | 99.9% | 
24 | CCn1nnc(NC(=O)c2c(OC)cccc2OC)n1 | 1% | 
25 | NC(=O)c1ccc(OC[C@H](O)CN2CC=C(c3ccc(F)cc3)CC2)cc1 | 3.7% | 
26 | Cn1c(C(=O)N2CCC(C(N)=O)CC2)cc2c(=O)n(C)c3ccccc3c21 | 23% | 

Row | Structure (SMILES) | activity change, negative = inhibition | Potency
27 | Nc1nc2n(n1)C(c1ccco1)CC(c1ccc(Cl)c(Cl)c1)N2 (stereo unspecified) | 67.6% | 
28 | CCOC(=O)Cc1csc(NC(=O)CN(C)S(=O)(=O)c2ccc3c(c2)CCC(=O)N3)n1 |  | 3.98 µM [single pt active] (active)
29 | O=C(Nc1nc2ccc(S(=O)(=O)N3CCCC3)cc2s1)C1CCCO1 (stereo unspecified) | 8.8% | 
30 | CCOC(=O)N1CCC(NC(=O)Cc2cn(C)c3ccccc23)CC1 | 44.2% | 
31 | Cc1nc(N2CCN(c3ncccn3)CC2)c2oc3ccccc3c2n1 | 56.3% | 
32 | CCOC(=O)c1ccc(-n2c(C)nc3c(cnn3-c3ccccc3C)c2=O)cc1 | 49.2% | 
33 | Cn1c(=O)[nH]c(=O)c2c1nc(CN(Cc1ccccc1)Cc1ccccc1)n2CCN1CCOCC1 | 127% | 
34 | Cc1ccccc1S(=O)(=O)Cc1ccc(C(=O)NCCN2CCCCC2C)o1 (stereo unspecified) | 0.5% | 
35 | O=C(NCCN1C(=O)C2C3C=CC(C3)C2C1=O)Nc1ccccn1 (stereo unspecified) |  | 3.98 µM [single pt active] (active)
36 | CCOc1ccc(C(C)C)cc1S(=O)(=O)n1nc(C)cc1C | 36.2% | 
37 | N#CCCN1CCN(S(=O)(=O)c2ccc(S(=O)(=O)NC3CCCCC3)cc2)CC1 | 67.1% | 
38 | Cc1c2cn[nH]c(=O)c2c(C)n1Cc1ccc(F)cc1 | 17.3% | 
39 | CC(C)(C)c1cc(C(=O)NCc2cccnc2)ccn1 | 2.5% | 
40 | C=C(C)Cn1c(SCC(=O)NCc2ccco2)nc2sc3c(c2c1=O)CCC3 | 82.1% | 
41 | CCCc1cc(=O)[nH]c(SCc2ccc(C#N)cc2)n1 | -16.6% | 
42 | Cc1ccc(C)c(N2CCN(C(=O)CCCCn3c(=O)[nH]c4ccccc4c3=O)CC2)c1 | 69.6% | 
43 | CC(C)c1nnc(NC(=O)C2CCCN2S(=O)(=O)c2ccc(Cl)cc2)s1 (stereo unspecified) | 10.4% | 
44 | CCOc1ccccc1NC(=O)C1CCC(CNc2c(N3CCOCC3)c(=O)c2=O)CC1 (stereo unspecified) |  | 3.98 µM [single pt active] (active)
45 | O=C1CN(C(=O)COC(=O)C2CC(=O)N(Cc3ccco3)C2)c2ccccc2N1 (stereo unspecified) | 6% | 
46 | O=C(NC1CCCCC1)C1CCCN(S(=O)(=O)c2cccs2)C1 (stereo unspecified) | 24% | 
47 | Cc1nc2ccc(S(=O)(=O)NCC(=O)NCCN3CCCCC3C)cc2s1 (stereo unspecified) | 5.5% | 
48 | COc1ccc(C)cc1S(=O)(=O)NC1CCCCC1 | 23.8% | 
49 | COc1ccc(-c2nc(CS(=O)CC(=O)N3CCc4ccccc4C3)c(C)o2)cc1 (stereo unspecified) | 91.4% | 
50 | CNC(=O)CN1C(=O)c2ccccc2S1(=O)=O |  | 3.98 µM [single pt active] (active)
51 | CCCN1CCN(CCCNC(=O)CN2C(=O)COc3ccccc32)CC1 | -4.1% | 
